The panel holds about 83,000 compounds, 20% with a hit somewhere; the sample as a whole holds those more often.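 Compound tested at a single concentration for 48 hours in 96-well plates; a percent growth value below 10 was scored as active.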 Active and inactive are the calls of the source.
Tested on: HL-60(TB) leukemia
Assay: NCI-60 one-dose screen, 48 h (100 = growth as untreated, 0 = no growth, -100 = all killed)
Settings: 10 µM unless noted

**Q.** How did the growth turn out when `O=C1c2ccccc2C(=O)c2c1c(C(=O)NCc1ccccc1)c1ccccn21` was run?
**A.** Its growth is 88.7% (inactive).

**Q.** Which growth does the source give for `O=C(Oc1ccccc1)c1cc(O)c(O)c(O)c1` here?
**A.** Its growth is -5.58% (active).

**Q.** For `C=C1C(=O)O[C@@H]2[C@@H]3O[C@@](C)(CC/C=C(\C)CCC[C@@H]2C)[C@H](O)C[C@@H]13`, which growth is on record?
**A.** The growth was 14.4% (inactive).

**Q.** Which growth does the source give for `CC(C)(C)c1cn2cccc(C(=O)N3CCN(CC(=O)Nc4ccc(Cl)cc4C(=O)c4ccccc4Cl)CC3)c2n1` here?
**A.** The growth was -32.4% (active).

**Q.** `COc1ccc(C/C(=C(\C)c2ccc(OCCN3CCCC3)cc2)c2ccc(OCCN3CCCC3)cc2)cc1` was tested. Which growth did it give?
**A.** The growth was -58.1% (active).

**Q.** How did the growth turn out when `CCN1C(=S)N(CC)C2Nn3c(s/c(=C4\C(=O)N(C)c5ccccc54)c3=O)=NC21` (stereo not drawn) was run?
**A.** Its growth is 6.45% (active).

**Q.** `O=c1nc2n(nc1/C=C/c1ccco1)CC(c1ccc(Cl)cc1)=NN2` was tested. Which growth did it give?
**A.** Its growth is 70.1% (inactive).

**Q.** Which growth does the source give for `CN1CCN(c2ccc3nc(-c4ccc5nc(-c6ccc(O)cc6)[nH]c5c4)[nH]c3c2)CC1` here?
**A.** The growth was 40.9% (inactive).

**Q.** How did the growth turn out when `NC(=O)N/N=C\c1ccc([N+](=O)[O-])o1` was run?
**A.** The growth was 120% (inactive).

**Q.** For `CCC[S@@](=O)c1ccc2nc(NC(=O)OC)[nH]c2c1`, which growth is on record?
**A.** Its growth is 56.6% (inactive).

**Q.** With `NC(CSC(c1ccccc1)(c1ccccc1)c1ccc2c(c1)OCO2)C(=O)O` (stereo not drawn) as the compound, how does the growth read?
**A.** Its growth is -26.2% (active).

**Q.** For `Cc1cccc(C)c1NC(=O)c1sc2nc3c(cc2c1N)C(=O)CCC3`, which growth is on record?
**A.** The growth was 104% (inactive).

**Q.** `N=C(N)c1nn(C2OC(CO)C(O)C2O)c2nc[nH]c(=O)c12` (stereo not drawn) was tested. Which growth did it give?
**A.** Its growth is -25.2% (active).
